These results are taken from PubChem BioAssay (NCI).

Among the test systems are HCT-15 colon; HT29 colon; SNB-75 CNS; SNB-19 CNS; U251 CNS; PC-3 prostate; SK-MEL-5 melanoma; UACC-62 melanoma; LOX IMVI melanoma; SK-MEL-28 melanoma.
What all share (assay): NCI-60 one-dose screen, 48 h (100 = growth as untreated, 0 = no growth, -100 = all killed)
Settings in all cases: 10 µM unless noted

Compounds without any hit were thinned out: in the full panel of roughly 83,000, 20% have a hit.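 The test compound was applied at a single concentration to cells in 96-well plates for 48 hours, and percent growth was recorded.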 Unmarked numbers belong to inactive results. The source made the active and inactive calls. How the source made its calls: active means growth percent below 10; inactive means the rest.

`CN(CCNCc1ccccn1)CCNCc1ccccn1`: the growth in the assay on HCT-15 colon was 9.87% (active); in the assay with HT29 colon, 7.47% (active); in the assay with SNB-75 CNS, 12.9%; in the assay with SNB-19 CNS, 44.7%; in the assay on U251 CNS, 11%; with PC-3 prostate, 5.04% (active). In addition, the growth with SK-MEL-5 melanoma is -31.7% (active); with UACC-62 melanoma, 4.5% (active); in the assay on LOX IMVI melanoma, 9.32% (active); in the assay with SK-MEL-28 melanoma, 10.7%.

With `O=C1OC(N(Cc2ccc(Cl)cc2)c2ccccc2)c2ccccc21` (stereo not given), the growth with HCT-15 colon was 104%; with HT29 colon it was 87.4%; in the assay on SNB-75 CNS, 115%; with SNB-19 CNS, 96.7%; with U251 CNS it was 100%; in the assay on PC-3 prostate, 98.2%. Moreover, the growth with SK-MEL-5 melanoma is 101%; with UACC-62 melanoma it was 93.9%; in the assay with LOX IMVI melanoma, 98.9%; with SK-MEL-28 melanoma it was 111%.

Consider `COC(=O)/C=C/C(=O)c1cc(C)cc(C)c1O`, for which the growth was 100% with HCT-15 colon; 99.7% in the assay on HT29 colon; 103% in the assay with SNB-75 CNS; 108% with SNB-19 CNS; 108% in the assay with U251 CNS; 102% with PC-3 prostate. Also, the growth was 104% in the assay with SK-MEL-5 melanoma, 106% in the assay on UACC-62 melanoma, 98.1% in the assay on LOX IMVI melanoma and 102% with SK-MEL-28 melanoma.

As to `O=C(NCCNc1nccc(-c2c(-c3cccc(O)c3)nc3sccn23)n1)c1cccc(C(F)(F)F)c1`, the growth in the assay on HCT-15 colon was 87.8%; with HT29 colon it was 81.1%; with SNB-75 CNS, 73.8%; in the assay on SNB-19 CNS it was 116%; in the assay with U251 CNS it was 84.8%; with PC-3 prostate it was 67.3%. Besides, the growth in the assay on SK-MEL-5 melanoma was 52.6%; with UACC-62 melanoma it was 3.21% (active); in the assay on LOX IMVI melanoma, 53.4%; with SK-MEL-28 melanoma, 38.5%.

On to `CCN1CCN(Cc2ccc(NC(=O)Nc3cccc(-n4ccc5c(NC(=O)c6ccccc6)nccc54)c3)cc2C(F)(F)F)CC1`, for which the growth in the assay on HCT-15 colon is 77%; in the assay with HT29 colon, 75.1%; in the assay on SNB-75 CNS, 80.2%; in the assay on SNB-19 CNS, 89.8%; with U251 CNS, 76.3%; in the assay with PC-3 prostate, 66.4%. Moreover, the growth in the assay with SK-MEL-5 melanoma is 43.1%; in the assay on UACC-62 melanoma it was 68%; with LOX IMVI melanoma, 85%; in the assay on SK-MEL-28 melanoma it was 82.8%.

Consider `CC[C@@]1(O)C(=O)OCc2c1cc1n(c2=O)Cc2c-1nc1ccccc1c2/C=N/OC(C)(C)C`, for which the growth was 11.2% in the assay on HCT-15 colon; -13.9% (active) in the assay on HT29 colon; 0.198% (active) in the assay on SNB-75 CNS; 5.74% (active) in the assay with SNB-19 CNS; -37.4% (active) in the assay with U251 CNS; 23.6% in the assay with PC-3 prostate. The growth in the assay on SK-MEL-5 melanoma was -66.3% (active); with UACC-62 melanoma, -58.6% (active); with LOX IMVI melanoma, -58.5% (active); in the assay with SK-MEL-28 melanoma, 14.3%.

In the case of `COc1ccc(/C=C/C(=O)c2ccc(NC(=O)CSc3nnc(-c4cc(OC)c(OC)c(OC)c4)o3)cc2)cc1`, the growth was -79.6% (active) in the assay on HCT-15 colon; -80.9% (active) with HT29 colon; -89.7% (active) in the assay on SNB-75 CNS; -48.7% (active) in the assay on SNB-19 CNS; -90.1% (active) with U251 CNS; -34.7% (active) in the assay with PC-3 prostate. Also, the growth in the assay with SK-MEL-5 melanoma was -84.2% (active); in the assay on UACC-62 melanoma it was -46.3% (active); in the assay with LOX IMVI melanoma it was -69.4% (active); in the assay on SK-MEL-28 melanoma, -21% (active).

As to `CN1C(=O)C2(SCC(C(=O)NCC(=O)OC(C)(C)C)N2C(=O)C2CCCCC2)c2ccccc21` (stereo not given), the growth is 96.6% in the assay on HCT-15 colon; 87.6% in the assay with HT29 colon; 80.4% in the assay on SNB-75 CNS; 99.2% with SNB-19 CNS; 92% in the assay with U251 CNS; 94.6% in the assay on PC-3 prostate. Further, the growth with SK-MEL-5 melanoma is 98.2%; with UACC-62 melanoma, 91.8%; with LOX IMVI melanoma, 94.9%; in the assay with SK-MEL-28 melanoma, 103%.

For the molecule `FC(F)(F)c1cn(CC2CNC2)c2ncnc(Cl)c12`, the growth was 104% with HCT-15 colon; 92.2% with HT29 colon; 109% in the assay on SNB-75 CNS; 99.9% with SNB-19 CNS; 105% with U251 CNS; 110% in the assay on PC-3 prostate. Also, the growth is 99.5% in the assay on SK-MEL-5 melanoma, 102% in the assay with UACC-62 melanoma, 102% in the assay with LOX IMVI melanoma and 104% with SK-MEL-28 melanoma.

`CCCCC(=O)Nc1nc2ccc(SCCC)cc2s1`: the growth with HCT-15 colon is 43.6%; in the assay with HT29 colon it was 18%; in the assay on SNB-75 CNS, 33.2%; in the assay on SNB-19 CNS it was 64.4%; with U251 CNS, 39.9%; in the assay on PC-3 prostate, 47.8%. The growth with SK-MEL-5 melanoma is 42.7%; in the assay on UACC-62 melanoma, 43.3%; in the assay with LOX IMVI melanoma, 43.2%; with SK-MEL-28 melanoma, 64.8%.

Regarding `C=C1C(=O)O[C@H]2[C@H]1CC/C(COC(=O)CCCC(=O)OC/C1=C/CC[C@@]3(C)O[C@H]3[C@H]3OC(=O)C(=C)[C@@H]3CC1)=C\CC[C@@]1(C)O[C@@H]21`, the growth was 4.33% (active) in the assay on HCT-15 colon; -40% (active) in the assay with HT29 colon; 93.3% in the assay on SNB-75 CNS; 67.6% with SNB-19 CNS; 48% in the assay on U251 CNS; 55.2% in the assay with PC-3 prostate. The growth in the assay on SK-MEL-5 melanoma is 33.4%; in the assay with UACC-62 melanoma, -18.7% (active); in the assay with LOX IMVI melanoma it was -70.3% (active); in the assay with SK-MEL-28 melanoma it was 8.77% (active).
